According to PubChem BioAssay (NCATS):
“And” between values parts separate entries of the source, which are not always exact repeats. Equal entries are not always repeated. Unmarked numbers belong to inactive results. Results filed as inconclusive are left out. Entries that show only a call come without a potency. The source made the active and inactive calls. Unless noted, the call rests on the fitted dose curve; in most records, active means well fitted curve in the direction sought with a large enough effect; inconclusive means small, poorly fitted or top-dose-only effect, or another doubt; inactive means no such curve, though single readings can be large; an effect the other way counts as inactive or inconclusive.

Legend:
[1] = Cellular Toxicity (caspase-3) HepG2 (AID 654);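 further: cells exposed to compound for 16 hours before reading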
How it was run: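 Caspase 3/7 activation is measured as a luminescence increase (aminoluciferin substrate) after 16 h compound exposure of human hepatocarcinoma HepG2 cells. AC50 values are Hill fits, scaled between DMSO baseline and 100 uM tamoxifen stimulation.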

[2] = Cellular Toxicity (caspase-3) HUV-EC-C (AID 656)
How it was run: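 Concentration-dependent caspase 3/7 induction was assessed in HUV-EC-C cells exposed for 16 hours. Data scaled between DMSO and tamoxifen (100 uM) controls.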

[3] = Cellular Toxicity (caspase-3) SHSY5Y (AID 657);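 further: cells exposed to compound for 16 hours at 37 °C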
How it was run: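 Readout: caspase-cleaved peptide-aminoluciferin substrate driving luciferase light in SH-SY5Y neuroblastoma cells after 16 h treatment. Response normalized to DMSO and 10 uM staurosporine controls.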

[4] = Cellular Toxicity (caspase-3) BJ (AID 658)
How it was run: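 Plated BJ cells (1000/well) rested 5 hr, received compound for 16 hr at 37 °C, then Caspase-Glo 3/7 reagent for 1 hr at room temperature before luminescence reading.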

[5] = Cellular Toxicity (caspase-3) Mesangial (AID 660);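 further: combined caspase 3 and 7 activity read by Caspase-Glo luminescence; cells exposed to compound for 16 h before the caspase read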
How it was run: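 Caspase 3/7 activation measured by Caspase-Glo 3/7 luminescence (20 min, room temperature) following 16 h exposure of mesangial cells (1000/well); AC50 from Hill-equation fit, normalized to DMSO and 100 uM tamoxifen.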

[6] = Cellular Toxicity (caspase-3) SK-N-SH (AID 661)
How it was run: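 Caspase 3/7 activation was read by luminogenic substrate cleavage after 16 hour treatment of SK-N-SH cells. Signal was scaled between DMSO and 10 uM staurosporine, and concentration-response data were fitted with the Hill equation for AC50.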

[7] = Cellular Toxicity (caspase-3) H-4-II-E (AID 663); conditions: Potency: caspase-3 activation;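 further: cells exposed to compound for 16 hr before readout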
How it was run: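 Caspase 3/7 activation measured in H-4-II-E cells in complete culture medium after 16 hr treatment at 37 °C, using luciferase-coupled substrate readout; AC50 values come from Hill-equation fits of normalized concentration-response data.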

[8] = Cellular Toxicity (caspase-3) N2a (AID 665);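 further: compound exposure lasted 16 h at 37 °C before readout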
How it was run: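 Caspase-3/7 activation measured as luminescence from Caspase-Glo reagent (1 h, room temperature) after 16 h compound exposure of mouse N2a cells. AC50 values from Hill-equation concentration-response, scaled between DMSO and 10 uM staurosporine.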

[9] = Cell Viability - LYMP2-001 (AID 921); further: nearly all actives have a fitted effect of over 70% in size; further: potency means the concentration at half of the fitted maximal effect
How it was run: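 A lymphoblastoid cell line of human origin was treated with library compounds across a concentration series for 24 hours, and viable cell number was estimated from ATP-driven luciferase light output. Hill modeling gave AC50.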

[10] = Cell Viability - LYMP1-002 - Assay at 16 hr (AID 948)
How it was run: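 In this qHTS, lymphoblastoid LYMP1-002 cells (human) receive compounds for 16 hr at 37 C. Viability is taken from CellTiter-Glo ATP luminescence, and AC50 derives from standard Hill fits.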

[11] = MultiTox-Fluor Cytotoxicity Assay - LYMP1-003 - Dead Cells (AID 961); further: nearly all actives have a fitted effect of over 70% in size
How it was run: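 Acute toxicity is scored as increased dead-cell protease activity in human lymphoblastoid LYMP1-003 cells after 16 h compound exposure in complete culture medium. Activity is normalized to DMSO basal and 15 uM tetraoctylammonium bromide as full response.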

[12] = MultiTox-Fluor Cytotoxicity Assay - LYMP1-003 - Live Cells (AID 962);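 further: cells exposed to compound for 16 hours at 37 °C; cytotoxic hits lower the live-cell protease signal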
How it was run: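 Live-cell protease activity (GF-AFC substrate, 405/510 nm, 60 min at room temperature) after 16 h, 37 C compound exposure of human lymphoblastoid LYMP1-003 cells; concentration-response fitted to the Hill equation for AC50.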

[13] = Cell Viability - LYMP2-013 (AID 970); further: nearly all actives have a fitted effect of over 55% in size; further: potency means the concentration at half of the fitted maximal effect
How it was run: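 qHTS cytotoxicity: ATP-dependent luminescence (CellTiter-Glo, 30 min room temperature) read after 24 h compound exposure at 37 C of 2500 LYMP2-013 lymphoblastoid cells per well. Concentration-response fitted with Hill equation to give AC50.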

[14] = Cell Viability - LYMP2-023 (AID 975);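 further: cells exposed to compound for 24 hours at 37 °C; nearly all actives have a fitted effect of over 55% in size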; further: potency means the concentration at half of the fitted maximal effect
How it was run: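 Intracellular ATP, read by CellTiter-Glo luminescence, reports viability after 24 hr compound exposure at 37 C. 2500 lymphoblastoid cells/well (LYMP2-023) seeded 5 hr beforehand; Hill fits give AC50; positive control tetraoctylammonium bromide.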

[15] = Cell Viability - LYMP2-025 (AID 976); further: series mostly up to about 92 µM
How it was run: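 Cytotoxicity read as loss of intracellular ATP (luciferase luminescence) after 24 h compound treatment at 37 C. Uses LYMP2-025 lymphoblastoid cells in 1536-well format; Hill-equation modelling gives AC50; tetraoctylammonium bromide as positive control.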

[16] = Cell Viability - LYMP2-007 (AID 979);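 further: cells exposed to compound for 24 h before reading; nearly all actives have a fitted effect of over 60% in size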; further: potency means the concentration at half of the fitted maximal effect
How it was run: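 AC50 values come from Hill-equation fits of luminescent intracellular ATP (CellTiter-Glo, 30 min, room temperature) following 24 h compound exposure at 37 C. Cells: LYMP2-007 lymphoblastoid line, 2500 per well, in complete culture medium.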

[17] = Cell Viability - LYMP2-008 (AID 980); further: nearly all actives have a fitted effect of over 60% in size; further: potency means the concentration at half of the fitted maximal effect
How it was run: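 Cytotoxicity determined from ATP-dependent luciferase luminescence (CellTiter-Glo) following 24 h compound exposure of human lymphoblastoid LYMP2-008 cells at 37 C. Concentration-response data fitted to the Hill equation to give AC50.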

[18] = Cell Viability - LYMP2-026 (AID 989); further: nearly all actives have a fitted effect of over 50% in size; further: potency means the concentration at half of the fitted maximal effect
How it was run: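 Cytotoxicity read as ATP-dependent luminescence (CellTiter-Glo, 30 min room temperature) after 24 h compound treatment at 37 C. LYMP2-026 lymphoblastoid line seeded at 2500 cells/well; AC50 derived by standard Hill equation.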

[19] = qHTS Assay for Identification of Small Molecule Inducers of Hypoxia Response (AID 2120; active means well fitted curve in the direction sought with a large enough effect in the signal ratio, with a control signal flat, not every such curve was filed as active; the % refers to the signal ratio)
How it was run: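 Reporter induction read as the CCF4 blue/green (460nm/530nm) emission ratio after 2.5 h dye loading at room temperature. ME-180 HRE-beta-lactamase cells received titrated compounds for 17 h at 37 degrees Celsius; AC50 values derived.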

[20] = qHTS assay for cell viability of HEK293 cells (AID 743288); conditions: ATP luminescence (CellTiter-Glo), 18 h, active compounds read low; further: nearly all actives have a fitted effect of over 50% in size
How it was run: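 HEK293, 18 h, 37 C, ATP luminescence. Cells at 2,000/well were allowed at least 5 h to settle before dosing; CellTiter-Glo developed 30 min at RT.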

Row | SMILES | outcome [1] | outcome [2] | outcome [3] | outcome [4] | outcome [5] | Potency [6] | Potency [7] | outcome [8] | Potency [9] | outcome [10] | Potency [11] | outcome [12] | Potency [13] | Potency [14] | Potency [15] | Potency [16] | Potency [17] | Potency [18] | Potency [19] | max response [20]
1 | Oc1c(Cl)c(Cl)cc(Cl)c1Cl | inactive | inactive | inactive | inactive | inactive | inactive | inactive | inactive | inactive | inactive | inactive | inactive | inactive | inactive | inactive | inactive | inactive | inactive | inactive | 1.93%
2 | Nc1ccc(Cc2ccc(N)c(Cl)c2)cc1Cl | inactive | inactive | inactive | inactive | inactive | inactive | inactive | inactive | inactive | inactive | inactive | inactive | inactive | inactive | inactive | inactive | inactive | inactive | inactive | -12.3%
3 | N#CC(Br)Br | inactive | inactive | inactive | inactive | inactive | inactive | inactive | inactive | inactive | inactive | inactive | inactive | – | – | inactive | 39.8 µM (active) | – | inactive | inactive | -22.9%
4 | c1ccc(N=NNc2ccccc2)cc1 | inactive | inactive | inactive | inactive | inactive | inactive | inactive | inactive | inactive | inactive | inactive | inactive | inactive | inactive | inactive | inactive | inactive | inactive | inactive | 5.57% and -4.44%
5 | COP(=S)(OC)SCn1nnc2ccccc2c1=O | inactive | inactive | inactive | inactive | inactive | inactive | inactive | inactive | inactive | inactive | – | inactive | inactive | inactive | inactive | inactive | inactive | inactive | inactive | -22%
6 | O=C(O)c1cccc(Cl)c1 | inactive | inactive | inactive | inactive | inactive | inactive | inactive | inactive | inactive | inactive | inactive | inactive | inactive | inactive | inactive | inactive | inactive | inactive | inactive | -0.932%
7 | N#CC(Cl)(Cl)Cl | inactive | inactive | inactive | inactive | inactive | inactive | inactive | inactive | inactive | inactive | inactive | inactive | inactive | inactive | inactive | inactive | inactive | inactive | inactive | -13%
8 | CN1CSC(=S)N(C)C1 | inactive | inactive | inactive | inactive | – | inactive | inactive | inactive | 12.6 µM (active) | – | inactive | – | 39.8 µM (active) | 39.8 µM (active) | – | 31.6 µM (active) | 39.8 µM (active) | 39.8 µM (active) | inactive | -15.3%
9 | O=[N+]([O-])c1c(Cl)c(Cl)c(Cl)c(Cl)c1Cl | inactive | inactive | inactive | inactive | inactive | inactive | inactive | inactive | inactive | inactive | inactive | inactive | inactive | inactive | inactive | inactive | inactive | inactive | inactive | -12.6% and -27.3%
10 | CCCCC(CC)COC(=O)c1ccc(C(=O)OCC(CC)CCCC)c(C(=O)OCC(CC)CCCC)c1 (configuration not stated) | inactive | inactive | inactive | inactive | inactive | inactive | inactive | inactive | inactive | inactive | inactive | inactive | inactive | inactive | inactive | inactive | inactive | inactive | inactive | -4.51%
11 | Nc1ccc([N+](=O)[O-])cc1N | inactive | inactive | inactive | inactive | inactive | inactive | inactive | inactive | inactive | inactive | inactive | inactive | inactive | inactive | inactive | inactive | inactive | inactive | inactive | 7.69% and 2.35%
12 | CCN(N=O)C(N)=O | inactive | inactive | inactive | inactive | inactive | inactive | inactive | inactive | inactive | inactive | inactive | inactive | inactive | inactive | inactive | inactive | inactive | inactive | inactive | 9%
13 | C=CCCC#N | inactive | inactive | inactive | inactive | inactive | inactive | inactive | inactive | inactive | inactive | inactive | inactive | inactive | inactive | inactive | inactive | inactive | inactive | inactive | -20.1%
